This is part of a sample that, as a whole, favours compounds with a hit. Of some 83,000 tested, about 20% had one in any assay.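 Values shown are percent growth following 48 h exposure of cells in 96-well plates to a single concentration of compound; below 10 was considered active.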 Activity calls are given as the source filed them.

In this assay the test system is HL-60(TB) leukemia. Briefly: NCI-60 one-dose screen, 48 h (100 = growth as untreated, 0 = no growth, -100 = all killed). Conditions: 10 µM unless noted.
Take `C=C(C)COc1ccc(C(C)(C)C)cc1`: the growth is 104% (inactive). For the compound `Cc1cc(C)c2c(=O)[nH]c(SCC(=O)Nc3cccc(S(=O)(=O)N(C)C)c3)nc2n1`, the growth was 97.2% (inactive). Regarding `C#CCNC(=S)N/N=C(\C)c1ccccn1`, the growth is -18.6% (active). In the case of `C[n+]1ccc(C#N)c2ccccc21` it was 70.3% (inactive); in that of `O=C1CCN2C(=O)Nc3ccccc3C2C1` (stereo not given), 94.5% (inactive). In the case of `CCCCOCCOCCOCc1cc2c(cc1Br)OCO2` it was 108% (inactive). For `Cc1ccc(-c2nc(N3CCN(C(=O)Nc4ccc(Cl)c(C(F)(F)F)c4)CC3)c3ccccc3n2)cc1`, the growth is 98.9% (inactive). Turning to `COc1ccc(-c2c(C(=O)NS(C)(=O)=O)n(Cc3cccc(C(F)(F)F)c3)c3ccccc23)cc1`, the growth is 102% (inactive).

Regarding `CSc1nc2c(c(=O)[nH]1)C1(C(=O)Nc3ccccc31)c1c(nc(SC)[nH]c1=O)N2`, the growth is 107% (inactive). Regarding `COc1cc(NC(C)CCCNC(=O)CCC(=O)NCCCNCCCCCCCCNCCCNC(=O)CCC(=O)NCCCC(C)Nc2cc(OC)cc3cccnc23)c2ncccc2c1` (stereo not given), the growth is 56.5% (inactive). In the case of `O=C(CCC(=O)c1nc2ncccc2[nH]1)NN1C(=O)CSC1c1ccc(Cl)cc1` (stereo not given), the growth is 99.6% (inactive).

As to `C=Cc1cnc(Nc2ccc(OC)cc2)nc1NCCCNC(=O)C1CCC1`, the growth is 14.6% (inactive). Regarding `C[Si](C)(C)C(c1ccccc1)c1ccccc1`, the growth was 80.5% (inactive). As to `COc1cccc(-c2cnco2)c1OCc1c(C)c(COc2c(OC)cccc2-c2cnco2)c(C)c(COc2c(OC)cccc2-c2cnco2)c1C`, the growth was 76.4% (inactive). To `Clc1ccc(C(SCc2ccccc2)SCc2ccccc2)cc1` belongs 97.6% (inactive); to `CCc1ccc(-c2nnc(COc3ccc(-c4nc5ccccc5[nH]4)cc3OC)o2)cc1`, 78.4% (inactive).

In the case of `COc1cccc(-c2nn(C(C)(C)C)cc2-c2ccnc(NCCCNS(=O)(=O)c3cccc4ccccc34)c2)c1`, the growth is 104% (inactive). Consider `COc1ccc2c(c1)O/C(=C\c1cccc(OCC(=O)Nc3nc4c(s3)CCCC4)c1)C2=O`, for which the growth was 27.4% (inactive). As to `CC[C@@H]1NC(=O)[C@H]([C@H](O)[C@H](C)C/C=C/c2ccc(CN3C(=O)CCCC3=O)cc2)N(C)C(=O)[C@H](C(C)C)N(C)C(=O)[C@H](CC(C)C)N(C)C(=O)[C@H](CC(C)C)N(C)C(=O)[C@@H](C)NC(=O)[C@H](C)NC(=O)[C@H](CC(C)C)N(C)C(=O)[C@H](C(C)C)NC(=O)[C@H](CC(C)C)N(C)C(=O)CN(C)C1=O`, the growth is 61.3% (inactive). Regarding `O=S(=O)(NCCNc1nccc(-c2c(-c3ccccc3)nc3sccn23)n1)c1ccc(O)cc1`, the growth was 68% (inactive).

As for `COc1cc(-c2nc(-c3nnc(-c4cccnc4)o3)c3ccccn23)cc(OC)c1OC`, the growth was 95.7% (inactive). As to `Oc1ccccc1-c1nnco1`, the growth was 96% (inactive).

Regarding `CN(C)CC1CCCCCC(CN(C)C)C1=O` (stereo not given), the growth was 26% (inactive). In the case of `CCCCN1c2nc3ccccc3cc2Sc2cc3ccccc3nc21` it was 101% (inactive). Regarding `CNC(=O)c1cc(Oc2ccc3nc(NC(=O)Nc4ccc(N5CCC(N(C)C)CC5)cc4)sc3c2)ccn1`, the growth was 77.1% (inactive). In the case of `CSc1cccc([N+](=O)[O-])c1` it was 91.7% (inactive); in that of `CN(C)CC/C=C1\c2ccccc2Sc2ccc(Cl)cc21`, 94.2% (inactive); in that of `O=S(=O)(NCCNc1cc(-c2cn(-c3ccccc3)nc2-c2ccccc2)ccn1)c1ccc(F)cc1`, 69.9% (inactive). To `CCCCn1c(=O)c2c(nc(NCCc3ccc(O)c(O)c3)n2CCC)n(CCCC)c1=O` belongs 60.3% (inactive). In the case of `CCN(C(=O)Nc1ccccc1Cl)c1ccccc1`, the growth is 113% (inactive). Consider `COc1ccc(-c2ncnc3c2ncn3CC#CCCl)cc1`, for which the growth was 48.8% (inactive).

As for `CCN(CC)CCC(=O)Nc1ccc(Cn2nnc3c2C(=O)c2nnn(Cc4ccc(NC(=O)CCN(CC)CC)cc4)c2C3=O)cc1`, the growth was -36.4% (active). To `Cc1ccc(C(=O)c2ccc(CC(=O)N=Nc3c(O)[nH]c4ccc(OC(F)(F)F)cc34)n2C)cc1` belongs 94.6% (inactive); to `CC(=O)c1cccc(N(C)S(=O)(=O)c2ccc(C)cc2)c1`, 88.8% (inactive); to `COc1ccc(-c2cc(-c3ccc(Cl)cc3)nc(SCCCCCCC(=O)NO)n2)cc1`, -18.2% (active).

Turning to `COc1ccccc1N1CCN(CC(O)COc2c(Br)c(Br)c(Br)c3c2OC(C)(C)C3)CC1` (stereo not given), the growth was 10.3% (inactive). Regarding `O=C1/C(=C\c2ccc(Cl)cc2)CN(C(=O)c2ccccc2)C/C1=C\c1ccc(Cl)cc1`, the growth was 58% (inactive). To `CCCCCCCCCCCCCCCCCCOc1ccccc1CC(=O)OCC[N+]1(C)CCOCC1` belongs 56.1% (inactive); to `COc1ccc(/C=C(\C#N)c2ccc(OC)cc2)cc1`, 50.9% (inactive). For the compound `O=C(NCc1ccc(Cn2c(=O)sn(-c3ccc(Cl)cc3)c2=O)cc1)OCc1ccc2c(Cl)cc(Cl)c(O)c2n1`, the growth is 56.3% (inactive).

These data come from PubChem BioAssay (NCI).
